# Data reported in PubChem BioAssay AID624284 (Southern Research Specialized Biocontainment Screening …, 2012).
# Results with a measured potency or affinity are listed apart. Active and inactive are the calls of the source. The rule behind the calls is not given here.
# Assay: veev tc 83 cytopathic effect inhibition, infected cells, confirmatory (AID 624284)
# Conditions: VEEV TC-83 infected cells; at 25 µM (top of the series)
SMILES,outcome,inhibition [%]
CCN1CCN(Cc2nc3ccc([N+](=O)[O-])cc3c(=O)n2C(C)C)CC1,inactive,
NS(=O)(=O)c1ccc(-n2c(-c3ccccc3)nc3ccc(Br)cc3c2=O)cc1,inactive,
CCN1CCN(Cc2nc3cc([N+](=O)[O-])ccc3c(=O)n2-c2ccccc2)CC1,inactive,
CCN1CCN(Cc2nc3ccc([N+](=O)[O-])cc3c(=O)[nH]2)CC1,,-1
CCN1CCN(Cc2nc3ccc(C(N)=O)cc3c(=O)n2-c2ccccc2)CC1,inactive,
CCN1CCN(Cc2nc3ccc(C(=O)N(C)C)cc3c(=O)n2-c2ccccc2)CC1,inactive,
CCN1CCN(Cc2nc3cccc([N+](=O)[O-])c3c(=O)n2-c2ccccc2)CC1,inactive,
